From PubChem BioAssay
Rows were chosen to be rich in hits. Some 4.6% of all compounds tested hit in one or more screens of this group.
D1 antag – Antagonist of Human D 1 Dopamine Receptor: qHTS; HEK293 TREx D1 cells, calcium flux, dopamine EC80; hits give low values; activity change, negative = inhibition, % at 10 µM; actives 3.2% (n = 360,000); in the data active = activity change below about -30%
Target sequence (P21728 whole entry, looked up): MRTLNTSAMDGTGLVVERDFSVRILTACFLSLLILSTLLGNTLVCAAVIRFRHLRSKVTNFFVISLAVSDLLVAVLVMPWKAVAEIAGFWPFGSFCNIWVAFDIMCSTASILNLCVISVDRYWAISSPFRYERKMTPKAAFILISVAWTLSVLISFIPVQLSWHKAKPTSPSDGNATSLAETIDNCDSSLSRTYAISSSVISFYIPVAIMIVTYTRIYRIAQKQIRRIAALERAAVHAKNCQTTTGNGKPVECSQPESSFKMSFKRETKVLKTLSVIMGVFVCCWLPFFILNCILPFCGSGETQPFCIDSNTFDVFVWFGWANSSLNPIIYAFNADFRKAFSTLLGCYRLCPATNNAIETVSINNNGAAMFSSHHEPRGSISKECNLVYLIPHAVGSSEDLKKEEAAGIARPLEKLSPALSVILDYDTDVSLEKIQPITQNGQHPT
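Compound effects on dopamine-evoked calcium signalling were measured in tetracycline-induced HEK293 Trex D1 cells. Dopamine at EC80 followed a 180 s compound pre-read, and fluorescence was tracked kinetically for 180 s more.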
TRHR enhancer – qHTS for Small Molecule Agonists and Allosteric Enhancers of Human TRH Receptor: Primary Screen for Enhancers | actives 0.66% (n = 360,000) | enhancement, % at 2 µM | TRHR cells, fluo-8 calcium fluorescence, EC20 TRH enhancement; in the data active = enhancement above about 30%
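Enhancer read-out: after compound pinning and an initial kinetic agonist-mode read, an EC20 of TRH (10 nM final) was injected and fluo-8 calcium signal (Ex 480/Em 530) followed at 1 s/cycle for 100 cycles in TRHR-expressing cells.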
D1 agonist – Allosteric Agonists of the Human D1 Dopamine Receptor: qHTS. HEK293 T-REx D1 cells, calcium flux, agonist mode. actives 1% (n = 360,000). activation, % at 2 µM
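Agonism was scored from calcium flux recorded over 180 s (1 read/s) after pintool compound addition, following a 10-cycle baseline. Cells were inducible force-coupled HEK293 TREx D1, plated overnight at 30 C and loaded with no-wash calcium dye.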
TRHR ag – qHTS for Small Molecule Agonists and Allosteric Enhancers of Human TRH Receptor: Primary Screen for Agonists; Thyrotropin-releasing hormone receptor (Homo sapiens), P34981; TRHR cells, calcium flux fluo-8, FDSS agonist mode; activation, % at 2 µM; actives 0.18% (n = 360,000)
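Steps: seed TRHR cells overnight; add fluo-8 no-wash Ca dye, RT 30 min–1.5 h; record 10 s baseline; pin-transfer compounds; monitor fluorescence 1 cycle/s for the agonist window. Calcium increases flag candidate agonists.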
D1 potentiator – Potentiators of Human D1 Dopamine Receptor: qHTS | D(1A) dopamine receptor (Homo sapiens), P21728 | HEK293 TREx D1 cells, calcium flux, dopamine EC20 potentiation | potentiation, % at 10 µM | actives 0.036% (n = 360,000) | AID 504651, 2011; in the data active = potentiation above about 30%
Numbers stand for hits; i = inactive; nt = no result given; ! = not active in a repeat. Rule as the data show it, unless noted: active = activation above about 30%; inactive = the rest.

SMILES	D1 antag	TRHR enhancer	D1 agonist	TRHR ag	D1 potentiator
COc1ccc2nc(-c3ccccc3)cc(C(=O)OCC(=O)N3CCCCC3)c2c1	i	i	i	i	i
CC/C(=N\Nc1ccc([N+](=O)[O-])cc1)c1ccccc1	-34	i	i	i	i
Cc1ccc(CC(=O)Nc2nccs2)cc1C	i	32.4	i	i	i
COc1ccc(N(CC(=O)NC2CCCC2)C(=O)c2ccc(C)s2)c(OC)c1	i	i	i	i	i
COc1ccc(OC)c(Nc2cc(C)nc3ccccc23)c1	i	i	i	i	i
O=C(CN1CCCN(S(=O)(=O)c2ccc(F)cc2)CC1)Nc1cccc(F)c1	i	i	i	i	i
CN(Cc1ccc(C#CCCO)cc1)CC1CCCN(CCc2ccc(Cl)cc2)C1 (centres undefined)	-38	i	i	i	i
COc1ccc(Nc2ncnc3c2cnn3-c2ccc(C)cc2)cc1Cl	-65	i	i	i	i
O=C(Nc1ccc(Cl)cc1)C1CCCN(S(=O)(=O)c2ccc3[nH]c(=O)ccc3c2)C1 (centres undefined)	i	i	i	i	i
Cc1ccc(NC(=O)c2ccccc2NS(=O)(=O)c2ccc(F)cc2)cc1S(=O)(=O)N1CCCCC1	i	i	i	i	i
Cc1cc(/C=C(\C#N)C(=O)NCc2cccs2)c(C)n1-c1ccc([N+](=O)[O-])cc1	-56	i	i	i	i
CCOc1ccc(OCc2ccc(C(=O)OCc3ccccn3)o2)cc1	i	i	32	i	i
CCCC(=O)Nc1ccc(C(=O)NCCc2ccc(F)cc2)cc1	i	34	i	i	i
Cc1cccc(S(=O)(=O)N2CCN(Cc3ccc4c(c3)OCO4)CC2)c1	-34	i	i	i	i
Cc1oc(C)c(C(=O)O)c1COc1ccc(C(=O)O)cc1	i	i	i	i	i
Cc1cc(NS(=O)(=O)c2ccccc2)c(C)c(Cl)c1O	i	i	44	i	i
Cc1nc2ccn(Cc3cccs3)c(=O)c2cc1C(=O)N1CCN(c2ccccc2)CC1	i	i	i	i	i
Cc1ccc(NC(=O)c2ccc(=O)n(CC(=O)Nc3cc(C)cc(C)c3)n2)cc1	i	i	i	i	i
CCN(Cc1ccccc1)C(=O)c1c(C)oc2ncn(C)c(=O)c12	i	i	i	i	i
COC(=O)c1c(-c2ccc(Cl)cc2)noc1N1CCN(c2cccc(C(F)(F)F)c2)CC1	i	i	i	i	i
CCCCC(=O)N1C/C=C\C(c2ccc(OC)cc2)N(Cc2ccc(F)cc2)C(=O)[C@H]1Cc1ccccc1 (some centres undefined)	i	i	i	i	i
O=C(c1cc(C2CC2)nn1-c1ccccc1)N1CCN(c2ccc(O)cc2)CC1	i	30.0	i	i	i
CCCNC(=O)c1nnsc1S(=O)(=O)c1ccc(Cl)cc1	-39	i	i	i	i
CC(=O)c1ccc(NC(=O)CN2C(=O)COc3ccc(Cl)cc32)cc1	i	i	i	i	i
Cc1csc2nc(-c3ccc(NS(=O)(=O)c4cccc(F)c4)cc3)cn12	i	i	i	i	i
SMILES	D1 antag	TRHR enhancer	D1 agonist	TRHR ag	D1 potentiator
CC(=O)N1c2ccc(S(=O)(=O)NCc3ccc(Cl)cc3)cc2CC1C (centres undefined)	-32	i	i	i	i
COc1ccc2nc(C)cc(Nc3ccccc3O)c2c1	-35.1	i	i	i	i
COC(=O)c1ccc(CSc2nc3ccncc3n2Cc2ccc(F)cc2)cc1	i	i	i	i	i
COc1ccc(C(=O)n2nc(-c3ccccc3)nc2N)cc1OC	-34.1	i	i	i	i
COc1ccc(-c2nn(C)c3sc(C(=O)N4CCOCC4)cc23)cc1OC	-60.3	i	i	i	i
CCCC(=O)N(c1ccc2oc(C)c(C(C)=O)c2c1)S(=O)(=O)c1ccc(C(=O)O)cc1	-42.4	i	i	i	i
CC(C)(C)c1ccc(C(=O)CCCSC2=C(C#N)C(c3ccco3)C3=C(CCCC3=O)N2)cc1 (centres undefined)	i	i	i	i	i
CCCCN(CC)CCNC(=O)CN1C(=O)COc2ccc(S(=O)(=O)N3CCOCC3)cc21	i	i	i	i	i
Nc1ccc2c3c(cccc13)C(=O)N(c1ccccc1)C2=O	-42	i	384	i	i
COc1cccc(-c2nc(CS(=O)(=O)CC(=O)NCCc3ccccc3)c(C)o2)c1	i	i	i	i	i
Cc1cc2c(s1)c1cnn(Cc3ccc(Cl)c(F)c3)c(=O)c1n2C	i	i	i	i	i
O=C1Cc2cc(NS(=O)(=O)c3cc(F)ccc3F)cc3c2N1CCC3	-60	i	i	i	i
O=S(=O)(O)C1CCNCC1	-49	i	i	i	i
COc1cc(/C=C/C(=O)OCC(=O)NCCc2ccccc2)ccc1OC(F)F	-30.3	i	i	i	i
CSc1ccccc1NC(=O)c1cccs1	-65	i	i	i	i
CC1CCCCN1S(=O)(=O)c1ccc(S(=O)(=O)N2CCCC2)cc1 (centres undefined)	i	i	i	i	i
Cc1ccc(C(=O)Nc2cc(-c3nc4ncccc4o3)ccc2C)c(C)c1	i	i	i	i	i
CCN(CC)C(=O)c1cc(-c2ccc(Cl)cc2)on1	i	i	i	i	i
COc1ccc(C(=O)Nc2cnc3ccccn3c2=O)cc1	-77!	i	i	i	i
CCOc1ccc(N2C(=O)N(Cc3ccc(C)cc3C)c3ccccc3S2(=O)=O)cc1	i	i	i	i	i
Cn1cnc(S(=O)(=O)N2CCN(c3cccc(C(F)(F)F)c3)CC2)c1	-32.1	i	i	i	i
Cc1c(O)c2c3c(cccc3c1O)C(=O)N(c1ccccc1)C2=O	i	i	53	i	i
N=c1sccn1CC(=O)Nc1ccc(SC(F)F)cc1	i	i	46	i	i
CCOC(=O)NC(=O)c1cn(Nc2ncc(Cl)cc2C(F)(F)F)c(=O)[nH]c1=O	-44	i	i	i	i
Cc1ccc(-c2nc3ccsc3c(=O)o2)cc1	-87.1	i	i	i	i
CCCCNC(=O)CCn1c(=O)c2cccn2c2cccnc21	i	i	i	i	i
O=C(C1CCN(CC2CC=CCC2)CC1)N(CCc1ccccc1)Cc1ccccc1 (centres undefined)	i	i	i	i	i
CCOc1ccc(NC(=O)Cn2c(=O)n(CCc3ccccc3)c(=O)c3c4c(sc32)CN(C(C)=O)CC4)cc1	i	i	i	i	i
O=C(NCc1cc(C(F)(F)F)ccc1F)C1CCC(=O)N(C2CC2)C1 (centres undefined)	-36	i	i	i	i
